The source of these data is the supplement of paper PMC10811239.

The assay relates to LEGO organoid PTN (PTEN-/-; TP53-/-; NF1-/-). In words: bioluminescence (viable cell) signal fold change after vs before treatment, normalised to DMSO (ratio); higher = more tumour cell growth / less inhibition. As to conditions: 10 µM; treatment time 6 days. The procedure:
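Luc2-labelled iPSC-derived glioblastoma-like organoids (LEGOs, genotypes PT = PTEN-/-;TP53-/-, PTCC = plus CDKN2A/B-/-, PTN = plus NF1-/-) were treated with 10 uM drug for 6 days (applied every other day) at 37 C. Bioluminescence imaging was done before treatment and 2 days after the last dose. BLI signals were normalised to the DMSO control on the same day and then to the pre-treatment signal (N=3).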
As to `CCc1nc(N)nc(N)c1-c1ccc(Cl)cc1` [Pyrimethamine], the bioluminescence was determined as 0.803.

For `Cl.O=C1CN2Cc3c(ccc(Cl)c3Cl)NC2=N1` [Anagrelide hydrochloride], the bioluminescence was 1.

`CCC(CC)O[C@@H]1C=C(C(=O)O)C[C@H](N)[C@H]1NC(C)=O` [Oseltamivir acid]: the bioluminescence came to 1.58.

With `CNS(=O)(=O)Cc1ccc2[nH]cc(CCN(C)C)c2c1.O=C(O)CCC(=O)O` [Sumatriptan succinate], the bioluminescence is 1.05.

With `C=CC(=O)Nc1cc(Nc2nccc(-c3cn(C)c4ccccc34)n2)c(OC)cc1N(C)CCN(C)C` [Osimertinib], the bioluminescence is 0.0227.

Regarding `C#Cc1cccc(Nc2ncnc3cc(OCCOC)c(OCCOC)cc23)c1.Cl` [Erlotinib hydrochloride], the bioluminescence worked out at 2.02.

With `Cc1oncc1C(=O)Nc1ccc(C(F)(F)F)cc1` [Leflunomide], the bioluminescence is 3.5.

As to `CN(C/C=C/C#CC(C)(C)C)Cc1cccc2ccccc12` [Terbinafine], the bioluminescence came to 2.32.

Regarding `CCCCN1CCCCC1C(=O)Nc1c(C)cccc1C.Cl` (stereo unspecified) [Bupivacaine hydrochloride], the bioluminescence was found to be 0.809.

In the case of `CN(C)CCC[C@@]1(c2ccc(F)cc2)OCc2cc(C#N)ccc21.O=C(O)C(=O)O` [Escitalopram Oxalate], the bioluminescence is 0.956.

For `NCC[C@H](O)C(=O)N[C@@H]1C[C@H](N)[C@@H](O[C@H]2O[C@H](CN)[C@@H](O)[C@H](O)[C@H]2O)[C@H](O)[C@H]1O[C@H]1O[C@H](CO)[C@@H](O)[C@H](N)[C@H]1O.O=S(=O)(O)O.O=S(=O)(O)O` [Amikacin disulfate], the bioluminescence stood at 0.614.

Consider `CN1[C@@H]2CC[C@H]1C[C@@H](OC(c1ccccc1)c1ccccc1)C2.CS(=O)(=O)O` [Benztropine mesylate], for which the bioluminescence worked out at 0.419.

In the case of `CN(C)CCCN1c2ccccc2CCc2ccc(Cl)cc21.Cl` [Clomipramine hydrochloride], the bioluminescence worked out at 1.5.

In the case of `CNCC[C@@H](Oc1ccccc1C)c1ccccc1.Cl` [Atomoxetine hydrochloride], the bioluminescence came to 1.97.

As to `CC(C)c1nc(CN(C)C(=O)N[C@H](C(=O)N[C@@H](Cc2ccccc2)C[C@H](O)[C@H](Cc2ccccc2)NC(=O)OCc2cncs2)C(C)C)cs1` [Ritonavir], the bioluminescence was found to be 1.83.

Take `Nc1nc2c(ncn2COCCO)c(=O)[nH]1` [Aciclovir]: the bioluminescence turned out to be 4.45.

Take `Cl.OC(CCN1CCCCC1)(c1ccccc1)C1CCCCC1` (racemic) [DL-trihexyphenidyl hydrochloride]: the bioluminescence turned out to be 0.496.

`CCCC(CCC)C(=O)[O-].[Na+]` [Valproic acid sodium salt]: the bioluminescence came out at 2.43.

Consider `C[C@@H]1O[C@]2(CS1)CN1CCC2CC1.C[C@@H]1O[C@]2(CS1)CN1CCC2CC1.Cl.Cl.O` [Cevimeline hydrochloride hemihydrate], for which the bioluminescence came out at 0.522.

Regarding `Nc1ncnc2c1ncn2[C@@H]1O[C@H](CO)[C@@H](O)[C@H]1OP(=O)(O)O` [Adenosine-2'-monophosphate], the bioluminescence was found to be 1.26.

Regarding `O=c1cc(O)c(Cl)c[nH]1` [Gimeracil], the bioluminescence stood at 1.25.

For the compound `CCCN(CCc1cccs1)[C@H]1CCc2c(O)cccc2C1` [Rotigotine], the bioluminescence turned out to be 1.77.

For `CCOC(=O)N1CC\C(CC1)=C1\c2ccc(Cl)cc2CCc2cccnc12` [Loratadine], the bioluminescence came to 1.36.

On to `Nc1nc(NC2CC2)c2ncn([C@H]3C=C[C@@H](CO)C3)c2n1` [Abacavir], for which the bioluminescence is 3.33.

As for `CO/N=C(\C(=O)N[C@@H]1C(=O)N2C(C(=O)[O-])=C(COC(C)=O)CS[C@H]12)c1csc(N)n1.[Na+]` [Cefotaxime sodium], the bioluminescence is 0.707.

As for `CC[C@H](C)C(=O)O[C@H]1C[C@@H](C)C=C2C=C[C@H](C)[C@H](CC[C@@H]3C[C@@H](O)CC(=O)O3)[C@H]21` [Lovastatin], the bioluminescence turned out to be 0.3.

`CCCN(CCC)CCc1cccc2c1CC(=O)N2.Cl` [Ropinirole hydrochloride]: the bioluminescence was determined as 0.313.

Regarding `O=C(O)c1cccnc1` [Niacin], the bioluminescence was found to be 1.59.

`C#Cc1cccc(Nc2ncnc3cc(OCCOC)c(OCCOC)cc23)c1` [Erlotinib]: the bioluminescence was found to be 1.82.

Take `CO[C@@H]1[C@H](N(C)C(=O)c2ccccc2)C[C@H]2O[C@]1(C)n1c3ccccc3c3c4c(c5c6ccccc6n2c5c31)C(=O)NC4` [Midostaurin]: the bioluminescence was determined as 0.647.

For `CC/C(=C(/CC)c1ccc(O)cc1)c1ccc(O)cc1` [Diethylstilbestrol], the bioluminescence came to 2.47.
